The structures appear in SMILES notation. Where “and” joins values, the source holds several entries; their conditions need not be identical. Equal entries are not always repeated. About 83,000 compounds went through this panel and 20% of them were active in at least one assay; those are over-represented in the sample as a whole.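 Single-concentration screen, 48 h exposure, 96-well plates. Endpoint: percent growth. Below 10 = active.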 A number with no mark means an inactive call. Calls of active or inactive are those of the source.

One experiment concerns HCC-2998 colon. Kind of experiment: NCI-60 one-dose screen, 48 h (100 = growth as untreated, 0 = no growth, -100 = all killed). As to conditions: 10 µM unless noted.
As for `CCOc1ccccc1NC(=O)N/C(N)=N/c1nc2ccccc2s1`, the growth is 13.1%.
The same measure, in the same setting: the figure for `N#CC1=C(c2cccs2)Nc2c(c(-c3ccccc3)nn2-c2ccccc2)C12C(=O)Nc1ccc(Br)cc12` (stereo not drawn) is 6.28% (active); for `COc1cc(CNC(=O)C[C@H](C)CCC=C(C)C)ccc1OCc1cn(-c2ccc(Cl)c(Cl)c2)nn1` it is 93.5%; for `CN1C(=O)/C(=C\C(=O)c2cc3ccccc3oc2=O)c2ccccc21` it is 74.2%.
Still for that read-out and setting: the figure for `COc1ccc(Nc2nnc(-c3c[nH]c4ccccc34)o2)cc1` is 108%; for `Cc1ccc(C2CC(c3ccc(NC(=O)Nc4ccccc4)cc3)=NN2c2ccc(S(N)(=O)=O)cc2)cc1` (stereo not drawn) it is -75.4% (active); for `Cc1ccc(C(=O)Nc2cc(-n3cnc(F)c3)cc(C(F)(F)F)c2)cc1C#Cc1cnc2cccnn12` it is 70.6%.
Consider `CCCCCCCCc1ccc(C(=O)Nc2ccc(C)c(OP(=O)(O)O)c2)cc1`, for which the growth was 125%.
`C=CCn1c(O)c(N=Nc2nc(-c3cc4ccccc4oc3=O)cs2)c2ccccc21`: the growth is 78.4%.
On the same count and under the same terms, the figure for `FC(F)(F)c1cc2c(Cl)ncnc2n1CCN1CCOCC1` is -26.6% (active); for `C/C(=N\Nc1ccc(C(=O)O)cc1)c1cnn(-c2cc(=O)[nH]c3ccc(C)cc23)c1C` it is 108%; for `CCN1CCN(Cc2ccc(C(=O)Nc3cccc(Nc4ccc5c(OC)cccc5n4)c3)cc2C(F)(F)F)CC1` it is -94% (active).
`Nc1nn2c(-c3cc4cc(Br)ccc4oc3=O)ccnc2c1N=Nc1ccccc1`: the growth was 30.2%.
Regarding `Cc1cccc(-c2ccccc2Oc2ccc3nnc(Cl)n3n2)c1`, the growth is 105%.
`Cc1ccc(/C=C/C(=O)c2ccc(S(=O)(=O)NCCNc3nc(N(C)C)nc(N4CCOCC4)n3)cc2)cc1`: the growth is 114%.
On the same count and under the same terms, the figure for `C#CCN(C)CCCOc1ccc(N(C)C(=O)c2cc(C(C)C)c(O)cc2O)cc1Cl` is -38.4% (active); for `Cc1ccc(C(=O)C[n+]2cccc3c4ccccc4ccc32)cc1` it is 17.4%.
Same read-out and setting: to `COc1ccc(NC(=O)N/N=C/c2c[nH]c3ccccc23)cc1` belongs 44.3%; to `O=C(CSc1nc2ccccc2c(=O)[nH]1)NNC(=O)c1ccccc1Cl`, 113%.
The same measure, in the same setting: to `CC[C@]12C=CCN3CC[C@]4(C(=C(C(=O)OC)C1)Nc1cc(OC)c([C@@H]5[C@H]6O[C@H]6[C@@]6(CC)CC(C(=O)OC)=C7Nc8cc(O)ccc8[C@@]78CCN5[C@@H]68)cc14)[C@@H]32` belongs -76.3% (active); to `O=C(Cc1c(-c2ccccc2[N+](=O)[O-])n(-c2ncnc3c2c(-c2ccccc2)c(-c2ccccc2)n3Cc2ccccc2)[nH]c1=O)c1ccc(Cl)c(Cl)c1`, 24.9%; to `COc1ccc2[nH]c(O)c(N=Nc3nc(-c4ccc(Cl)cc4)cs3)c2c1`, 1.1% (active).
For the compound `O=C(CSc1nnc(-c2ccc(-c3nc4ccccc4[nH]3)cc2)o1)Nc1ccccc1`, the growth is 92.3%.
On the same count and under the same terms, the figure for `CN(C)CCOc1ccc(C(=O)C2[C@H](c3ccc(Cl)cc3)[C@@H](c3ccccc3)NC23C(=O)Nc2ccc(Cl)cc23)cc1` (stereo partly drawn) is -91.8% (active); for `COc1cc(/C=C/C(=O)c2cnn(-c3cc(=O)[nH]c4ccc(Cl)cc34)c2C)cc(OC)c1OC` it is -93.5% (active).

Another experiment has as its system KM12 colon. The description is as above. The note with it: 10 µM unless noted.
Regarding `O=C(CSc1nnc(-c2ccc(-c3nc4ccc(Cl)cc4[nH]3)cc2)o1)Nc1ccc(Cl)cc1`, the growth was 18.8%.
For the compound `COc1ccc(-n2c(NC(=O)N3CCN(C)CC3)c(C#N)c3ccccc32)cc1`, the growth is 34.1%.
Consider `N#Cc1c(NC(=O)N2CCOCC2)n(-c2ccc(OC(F)(F)F)cc2)c2cc(F)ccc12`, for which the growth was 92.5%.
On the same count and under the same terms, to `COc1ccc(-c2nc3ccccc3n2CC(=O)N=Nc2c(O)[nH]c3ccc(Br)cc23)cc1` belongs 71.1%; to `O=C1Nc2ccccc2/C1=C/C(=O)c1cc2ccccc2oc1=O`, 95.9%.
With `COc1sc(/C=N/NC(=O)c2[nH]c3ccc(Br)cc3c2-c2ccccc2)cc1Br`, the growth is 2.33% (active).
The same measure, in the same setting: to `CSc1ccc(OCc2nc3ccccc3n2-c2cccc(NS(C)(=O)=O)c2)cc1` belongs 103% and 78.8%; to `O=C(NNC(=O)c1ccc(OCc2nc3ccc(Cl)cc3[nH]2)cc1)Nc1ccc(Cl)c(Cl)c1`, 33.8%.
Still for that read-out and setting: the figure for `COc1cc(C2CC(c3ccc(F)cc3)=Nc3c(N)nc(N)nc3N2)ccc1Oc1nc(Nc2ccc(F)cc2)nc(N(C)C)n1` (stereo not drawn) is 44.9%; for `NC1(c2ccc(-c3ccc4ncnc(NCc5ccccc5)c4c3)cn2)COC1` it is 101% and 88.5%.
Take `C#CCN(C)CCCOc1ccc(N(CC)C(=O)c2cc(C(C)C)c(O)cc2O)cc1Cl`: the growth is -9.83% (active).
For `C#CCCCNCCNc1ccnc2cc(Cl)ccc12`, the growth is 91.3%.
Still for that read-out and setting: the figure for `COc1cc(CNC(=O)C[C@H](C)CCC=C(C)C)ccc1OCc1cn(-c2ccccc2F)nn1` is 99.3%; for `CCOc1ccccc1NC(=O)N/C(N)=N/c1nc2ccccc2s1` it is -0.458% (active).
The same measure, in the same setting: to `N#CC1=C(c2cccs2)Nc2c(c(-c3ccccc3)nn2-c2ccccc2)C12C(=O)Nc1ccc(Br)cc12` (stereo not drawn) belongs -12.2% (active); to `COc1cc(CNC(=O)C[C@H](C)CCC=C(C)C)ccc1OCc1cn(-c2ccc(Cl)c(Cl)c2)nn1`, 82.7%; to `CN1C(=O)/C(=C\C(=O)c2cc3ccccc3oc2=O)c2ccccc21`, 85.1%.
The same measure, in the same setting: the figure for `COc1ccc(Nc2nnc(-c3c[nH]c4ccccc34)o2)cc1` is 65.3%.
Turning to `Cc1ccc(C2CC(c3ccc(NC(=O)Nc4ccccc4)cc3)=NN2c2ccc(S(N)(=O)=O)cc2)cc1` (stereo not drawn), the growth was -50% (active).
On the same count and under the same terms, the figure for `Cc1ccc(C(=O)Nc2cc(-n3cnc(F)c3)cc(C(F)(F)F)c2)cc1C#Cc1cnc2cccnn12` is 39.1%.
With `CCCCCCCCc1ccc(C(=O)Nc2ccc(C)c(OP(=O)(O)O)c2)cc1`, the growth was 95.5%.
On the same count and under the same terms, the figure for `C=CCn1c(O)c(N=Nc2nc(-c3cc4ccccc4oc3=O)cs2)c2ccccc21` is 79.4%; for `FC(F)(F)c1cc2c(Cl)ncnc2n1CCN1CCOCC1` it is 96.4%.
As for `C/C(=N\Nc1ccc(C(=O)O)cc1)c1cnn(-c2cc(=O)[nH]c3ccc(C)cc23)c1C`, the growth was 99.9%.
The same measure, in the same setting: to `CCN1CCN(Cc2ccc(C(=O)Nc3cccc(Nc4ccc5c(OC)cccc5n4)c3)cc2C(F)(F)F)CC1` belongs -37.6% (active); to `Nc1nn2c(-c3cc4cc(Br)ccc4oc3=O)ccnc2c1N=Nc1ccccc1`, 26.1%.
Consider `Cc1cccc(-c2ccccc2Oc2ccc3nnc(Cl)n3n2)c1`, for which the growth is 106%.
On the same count and under the same terms, to `Cc1ccc(/C=C/C(=O)c2ccc(S(=O)(=O)NCCNc3nc(N(C)C)nc(N4CCOCC4)n3)cc2)cc1` belongs 21.1%; to `C#CCN(C)CCCOc1ccc(N(C)C(=O)c2cc(C(C)C)c(O)cc2O)cc1Cl`, 5.69% (active); to `Cc1ccc(C(=O)C[n+]2cccc3c4ccccc4ccc32)cc1`, 25.7%.
Same read-out and setting: to `COc1ccc(NC(=O)N/N=C/c2c[nH]c3ccccc23)cc1` belongs 24.7%.
Turning to `O=C(CSc1nc2ccccc2c(=O)[nH]1)NNC(=O)c1ccccc1Cl`, the growth is 101%.
On to `CC[C@]12C=CCN3CC[C@]4(C(=C(C(=O)OC)C1)Nc1cc(OC)c([C@@H]5[C@H]6O[C@H]6[C@@]6(CC)CC(C(=O)OC)=C7Nc8cc(O)ccc8[C@@]78CCN5[C@@H]68)cc14)[C@@H]32`, for which the growth was 0.303% (active).
On the same count and under the same terms, to `O=C(Cc1c(-c2ccccc2[N+](=O)[O-])n(-c2ncnc3c2c(-c2ccccc2)c(-c2ccccc2)n3Cc2ccccc2)[nH]c1=O)c1ccc(Cl)c(Cl)c1` belongs 15.7%; to `COc1ccc2[nH]c(O)c(N=Nc3nc(-c4ccc(Cl)cc4)cs3)c2c1`, 4.66% (active).
Take `O=C(CSc1nnc(-c2ccc(-c3nc4ccccc4[nH]3)cc2)o1)Nc1ccccc1`: the growth is 70.1%.
For `CN(C)CCOc1ccc(C(=O)C2[C@H](c3ccc(Cl)cc3)[C@@H](c3ccccc3)NC23C(=O)Nc2ccc(Cl)cc23)cc1` (stereo partly drawn), the growth is -67.1% (active).
The same measure, in the same setting: the figure for `COc1cc(/C=C/C(=O)c2cnn(-c3cc(=O)[nH]c4ccc(Cl)cc34)c2C)cc(OC)c1OC` is -28.4% (active).
